# Test results from PMC12820563, “FoxP3 forms a head-to-head dimer in vivo and stabilizes its multimerization on adjacent microsatellites”.
# The full ranking holds about 16,000 sequences; the median of “rpm ratio (pull-down/input)” is about 0.94, and the highest 2% start at about 1.7. Only a selection was taken, and the highest values are over-represented in it overall.
# Biological target: T1, MBP-FoxP1dN (Mus musculus, UniProt P58462 326-579)
# T1 sequence: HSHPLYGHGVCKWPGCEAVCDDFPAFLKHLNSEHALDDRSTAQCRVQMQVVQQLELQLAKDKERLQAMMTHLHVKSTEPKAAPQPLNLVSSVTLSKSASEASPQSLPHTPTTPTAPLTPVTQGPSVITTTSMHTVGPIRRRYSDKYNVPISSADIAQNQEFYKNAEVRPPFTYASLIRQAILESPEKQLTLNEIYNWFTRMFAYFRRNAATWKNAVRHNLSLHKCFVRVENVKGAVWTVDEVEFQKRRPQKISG
# Test: PD-seq (MBP pull-down with sequencing); 20 mM Tris-HCl pH 7.5, 100 mM NaCl, 1.5 mM MgCl2, 0.4 uM protein, 0.1 uM dsDNA library, 30 min, room temperature, amylose pull-down; high values mean tight binding
# Settings: protein: recombinant; tags: His6-MBP; chain copies: 2; dsDNA, one strand shown
# How it was run: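 Mouse FoxP3 or FoxP1 fragment lacking the N-terminus, His6-MBP-tagged and expressed in E. coli, was incubated at 0.4 µM with 0.1 µM Klenow-filled degenerate double-stranded DNA library for 30 min at room temperature in Tris pH 7.5 buffer with NaCl and MgCl2. Complexes captured on amylose resin were washed three times and their DNA sequenced on Illumina. Binding is reads-per-million enrichment of pull-down over input, replicates pooled.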
row,Sequence,binding signal
1,GATGATTGTTCTCCCAGCTGATGAATTGCTATTTTCGAGTAAACAAATTTTCCTAATCTTTCTGTTCAAGCGCCATCTAC,2.22 RPM ratio (pull-down/input)
2,GATGATTGTTCTCCCAGCTGATGAATTCCTTGTTTCGAGTAAACAAATTTTCCTAATCTTTCTGTTCAAGCGCCATCTAC,0.969 RPM ratio (pull-down/input)
3,GATGATTGTTCTCCCAGCTGATGAATTGGGTATCTCGAGTAAACAAATTTTCCTAATCTTTCTGTTCAAGCGCCATCTAC,0.935 RPM ratio (pull-down/input)
4,GATGATTGTTCTCCCAGCTGATGAATTTTATTGGTCGAGTAAACAAATTTTCCTAATCTTTCTGTTCAAGCGCCATCTAC,1.74 RPM ratio (pull-down/input)
5,GATGATTGTTCTCCCAGCTGATGAATTTTATTGTTCGAGTAAACAAATTTTCCTAATCTTTCTGTTCAAGCGCCATCTAC,2.31 RPM ratio (pull-down/input)
6,GATGATTGTTCTCCCAGCTGATGAATTTACATAATCGAGTAAACAAATTTTCCTAATCTTTCTGTTCAAGCGCCATCTAC,1.76 RPM ratio (pull-down/input)
7,GATGATTGTTCTCCCAGCTGATGAATTGTTGACTTCGAGTAAACAAATTTTCCTAATCTTTCTGTTCAAGCGCCATCTAC,2.11 RPM ratio (pull-down/input)
8,GATGATTGTTCTCCCAGCTGATGAATTCTCTTTATCGAGTAAACAAATTTTCCTAATCTTTCTGTTCAAGCGCCATCTAC,0.967 RPM ratio (pull-down/input)
9,GATGATTGTTCTCCCAGCTGATGAATTTATTACCTCGAGTAAACAAATTTTCCTAATCTTTCTGTTCAAGCGCCATCTAC,1.2 RPM ratio (pull-down/input)
10,GATGATTGTTCTCCCAGCTGATGAATTTGCATTTTCGAGTAAACAAATTTTCCTAATCTTTCTGTTCAAGCGCCATCTAC,1.61 RPM ratio (pull-down/input)
11,GATGATTGTTCTCCCAGCTGATGAATTAGCCGTTTCGAGTAAACAAATTTTCCTAATCTTTCTGTTCAAGCGCCATCTAC,0.852 RPM ratio (pull-down/input)
12,GATGATTGTTCTCCCAGCTGATGAATTCTCGCGCTCGAGTAAACAAATTTTCCTAATCTTTCTGTTCAAGCGCCATCTAC,0.835 RPM ratio (pull-down/input)
13,GATGATTGTTCTCCCAGCTGATGAATTTTTTTGCTCGAGTAAACAAATTTTCCTAATCTTTCTGTTCAAGCGCCATCTAC,0.948 RPM ratio (pull-down/input)
14,GATGATTGTTCTCCCAGCTGATGAATTCTTTGCATCGAGTAAACAAATTTTCCTAATCTTTCTGTTCAAGCGCCATCTAC,1.26 RPM ratio (pull-down/input)
15,GATGATTGTTCTCCCAGCTGATGAATTTGCCGGATCGAGTAAACAAATTTTCCTAATCTTTCTGTTCAAGCGCCATCTAC,0.839 RPM ratio (pull-down/input)
16,GATGATTGTTCTCCCAGCTGATGAATTCCGTCCTTCGAGTAAACAAATTTTCCTAATCTTTCTGTTCAAGCGCCATCTAC,0.801 RPM ratio (pull-down/input)
17,GATGATTGTTCTCCCAGCTGATGAATTTACATCCTCGAGTAAACAAATTTTCCTAATCTTTCTGTTCAAGCGCCATCTAC,1.26 RPM ratio (pull-down/input)
18,GATGATTGTTCTCCCAGCTGATGAATTCTCCCAATCGAGTAAACAAATTTTCCTAATCTTTCTGTTCAAGCGCCATCTAC,0.958 RPM ratio (pull-down/input)
19,GATGATTGTTCTCCCAGCTGATGAATTCAATTTGTCGAGTAAACAAATTTTCCTAATCTTTCTGTTCAAGCGCCATCTAC,1.07 RPM ratio (pull-down/input)
20,GATGATTGTTCTCCCAGCTGATGAATTTAGTGAATCGAGTAAACAAATTTTCCTAATCTTTCTGTTCAAGCGCCATCTAC,0.958 RPM ratio (pull-down/input)
21,GATGATTGTTCTCCCAGCTGATGAATTCATATTCTCGAGTAAACAAATTTTCCTAATCTTTCTGTTCAAGCGCCATCTAC,0.83 RPM ratio (pull-down/input)

row,Sequence,binding signal
1,GATGATTGTTCTCCCAGCTGATGAATTTTGTACATCGAGTAAACAAATTTTCCTAATCTTTCTGTTCAAGCGCCATCTAC,1.22 RPM ratio (pull-down/input)
2,GATGATTGTTCTCCCAGCTGATGAATTACCGTGGTCGAGTAAACAAATTTTCCTAATCTTTCTGTTCAAGCGCCATCTAC,0.89 RPM ratio (pull-down/input)
3,GATGATTGTTCTCCCAGCTGATGAATTTATTCTTTCGAGTAAACAAATTTTCCTAATCTTTCTGTTCAAGCGCCATCTAC,1.34 RPM ratio (pull-down/input)
4,GATGATTGTTCTCCCAGCTGATGAATTTTCGCGATCGAGTAAACAAATTTTCCTAATCTTTCTGTTCAAGCGCCATCTAC,0.884 RPM ratio (pull-down/input)
5,GATGATTGTTCTCCCAGCTGATGAATTGTATATCTCGAGTAAACAAATTTTCCTAATCTTTCTGTTCAAGCGCCATCTAC,1.36 RPM ratio (pull-down/input)
6,GATGATTGTTCTCCCAGCTGATGAATTGACAATATCGAGTAAACAAATTTTCCTAATCTTTCTGTTCAAGCGCCATCTAC,1.86 RPM ratio (pull-down/input)
7,GATGATTGTTCTCCCAGCTGATGAATTGAGATTTTCGAGTAAACAAATTTTCCTAATCTTTCTGTTCAAGCGCCATCTAC,0.923 RPM ratio (pull-down/input)
8,GATGATTGTTCTCCCAGCTGATGAATTCATACATTCGAGTAAACAAATTTTCCTAATCTTTCTGTTCAAGCGCCATCTAC,1.01 RPM ratio (pull-down/input)
9,GATGATTGTTCTCCCAGCTGATGAATTGTTTTGGTCGAGTAAACAAATTTTCCTAATCTTTCTGTTCAAGCGCCATCTAC,2.02 RPM ratio (pull-down/input)
10,GATGATTGTTCTCCCAGCTGATGAATTATGACCTTCGAGTAAACAAATTTTCCTAATCTTTCTGTTCAAGCGCCATCTAC,0.925 RPM ratio (pull-down/input)
11,GATGATTGTTCTCCCAGCTGATGAATTTATTACATCGAGTAAACAAATTTTCCTAATCTTTCTGTTCAAGCGCCATCTAC,1.21 RPM ratio (pull-down/input)
12,GATGATTGTTCTCCCAGCTGATGAATTATTTACGTCGAGTAAACAAATTTTCCTAATCTTTCTGTTCAAGCGCCATCTAC,2.19 RPM ratio (pull-down/input)
13,GATGATTGTTCTCCCAGCTGATGAATTCTATTTGTCGAGTAAACAAATTTTCCTAATCTTTCTGTTCAAGCGCCATCTAC,2.3 RPM ratio (pull-down/input)
14,GATGATTGTTCTCCCAGCTGATGAATTTCTTTGGTCGAGTAAACAAATTTTCCTAATCTTTCTGTTCAAGCGCCATCTAC,0.881 RPM ratio (pull-down/input)
15,GATGATTGTTCTCCCAGCTGATGAATTGCTGTTGTCGAGTAAACAAATTTTCCTAATCTTTCTGTTCAAGCGCCATCTAC,2.5 RPM ratio (pull-down/input)
16,GATGATTGTTCTCCCAGCTGATGAATTTTATACATCGAGTAAACAAATTTTCCTAATCTTTCTGTTCAAGCGCCATCTAC,1.09 RPM ratio (pull-down/input)
17,GATGATTGTTCTCCCAGCTGATGAATTGTCACAGTCGAGTAAACAAATTTTCCTAATCTTTCTGTTCAAGCGCCATCTAC,1.08 RPM ratio (pull-down/input)
18,GATGATTGTTCTCCCAGCTGATGAATTCAGGCGGTCGAGTAAACAAATTTTCCTAATCTTTCTGTTCAAGCGCCATCTAC,0.783 RPM ratio (pull-down/input)
19,GATGATTGTTCTCCCAGCTGATGAATTGCTTAGGTCGAGTAAACAAATTTTCCTAATCTTTCTGTTCAAGCGCCATCTAC,1.02 RPM ratio (pull-down/input)
20,GATGATTGTTCTCCCAGCTGATGAATTAGTGTTGTCGAGTAAACAAATTTTCCTAATCTTTCTGTTCAAGCGCCATCTAC,2.53 RPM ratio (pull-down/input)
21,GATGATTGTTCTCCCAGCTGATGAATTGGTGCCATCGAGTAAACAAATTTTCCTAATCTTTCTGTTCAAGCGCCATCTAC,0.972 RPM ratio (pull-down/input)

row,Sequence,binding signal
1,GATGATTGTTCTCCCAGCTGATGAATTGTTTTATTCGAGTAAACAAATTTTCCTAATCTTTCTGTTCAAGCGCCATCTAC,1.6 RPM ratio (pull-down/input)
2,GATGATTGTTCTCCCAGCTGATGAATTGTGTGTATCGAGTAAACAAATTTTCCTAATCTTTCTGTTCAAGCGCCATCTAC,1.92 RPM ratio (pull-down/input)
3,GATGATTGTTCTCCCAGCTGATGAATTTTTGTATTCGAGTAAACAAATTTTCCTAATCTTTCTGTTCAAGCGCCATCTAC,1.8 RPM ratio (pull-down/input)
4,GATGATTGTTCTCCCAGCTGATGAATTAGCAACTTCGAGTAAACAAATTTTCCTAATCTTTCTGTTCAAGCGCCATCTAC,1.12 RPM ratio (pull-down/input)
5,GATGATTGTTCTCCCAGCTGATGAATTATTCTTGTCGAGTAAACAAATTTTCCTAATCTTTCTGTTCAAGCGCCATCTAC,1.16 RPM ratio (pull-down/input)
6,GATGATTGTTCTCCCAGCTGATGAATTTATCGTATCGAGTAAACAAATTTTCCTAATCTTTCTGTTCAAGCGCCATCTAC,1.22 RPM ratio (pull-down/input)
7,GATGATTGTTCTCCCAGCTGATGAATTTCTGTTATCGAGTAAACAAATTTTCCTAATCTTTCTGTTCAAGCGCCATCTAC,1.69 RPM ratio (pull-down/input)
8,GATGATTGTTCTCCCAGCTGATGAATTTGGTTAGTCGAGTAAACAAATTTTCCTAATCTTTCTGTTCAAGCGCCATCTAC,0.953 RPM ratio (pull-down/input)
9,GATGATTGTTCTCCCAGCTGATGAATTCTTTTGCTCGAGTAAACAAATTTTCCTAATCTTTCTGTTCAAGCGCCATCTAC,0.898 RPM ratio (pull-down/input)
10,GATGATTGTTCTCCCAGCTGATGAATTTGAGCTTTCGAGTAAACAAATTTTCCTAATCTTTCTGTTCAAGCGCCATCTAC,0.854 RPM ratio (pull-down/input)
11,GATGATTGTTCTCCCAGCTGATGAATTACGTAAGTCGAGTAAACAAATTTTCCTAATCTTTCTGTTCAAGCGCCATCTAC,1.14 RPM ratio (pull-down/input)
12,GATGATTGTTCTCCCAGCTGATGAATTGACCTTCTCGAGTAAACAAATTTTCCTAATCTTTCTGTTCAAGCGCCATCTAC,0.921 RPM ratio (pull-down/input)
13,GATGATTGTTCTCCCAGCTGATGAATTTAGCTCCTCGAGTAAACAAATTTTCCTAATCTTTCTGTTCAAGCGCCATCTAC,0.946 RPM ratio (pull-down/input)
14,GATGATTGTTCTCCCAGCTGATGAATTATCAAAATCGAGTAAACAAATTTTCCTAATCTTTCTGTTCAAGCGCCATCTAC,1.22 RPM ratio (pull-down/input)
15,GATGATTGTTCTCCCAGCTGATGAATTATTGGTATCGAGTAAACAAATTTTCCTAATCTTTCTGTTCAAGCGCCATCTAC,1.55 RPM ratio (pull-down/input)
16,GATGATTGTTCTCCCAGCTGATGAATTGTTGTGATCGAGTAAACAAATTTTCCTAATCTTTCTGTTCAAGCGCCATCTAC,2.32 RPM ratio (pull-down/input)
17,GATGATTGTTCTCCCAGCTGATGAATTTGAACTTTCGAGTAAACAAATTTTCCTAATCTTTCTGTTCAAGCGCCATCTAC,0.845 RPM ratio (pull-down/input)
18,GATGATTGTTCTCCCAGCTGATGAATTGTATGACTCGAGTAAACAAATTTTCCTAATCTTTCTGTTCAAGCGCCATCTAC,0.974 RPM ratio (pull-down/input)
19,GATGATTGTTCTCCCAGCTGATGAATTTCATAAATCGAGTAAACAAATTTTCCTAATCTTTCTGTTCAAGCGCCATCTAC,1.05 RPM ratio (pull-down/input)
20,GATGATTGTTCTCCCAGCTGATGAATTTCTGTCTTCGAGTAAACAAATTTTCCTAATCTTTCTGTTCAAGCGCCATCTAC,0.89 RPM ratio (pull-down/input)
21,GATGATTGTTCTCCCAGCTGATGAATTGTGTAAATCGAGTAAACAAATTTTCCTAATCTTTCTGTTCAAGCGCCATCTAC,1.59 RPM ratio (pull-down/input)
